{"source": "the supplement of paper PMC10646978", "settings_in_all_cases": "modulator concentration 10 µM", "key": {"[1]": {"tested_on": "RAW-Dual (murine macrophage reporter line)", "test": "NF-kB reporter (SEAP) activity fold change vs agonist alone; higher = enhanced NF-kB activity", "how_it_was_run": "(§1)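 In 384-well plates holding 50 000 RAW-Dual murine macrophage reporter cells per well, compound at 10 μM final was pre-incubated for 1 hour at 37 °C, after which a PRR agonist was added overnight. Supernatant SEAP read with QUANTI-Blue at 620 nm absorbance reported NF-κB, and Lucia luciferase read with QUANTI-Luc luminescence reported IRF. Fold change values come from dividing each reporter signal by the mean of agonist-only control wells on the same plate, averaged over replicate plates with propagated errors.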"}, "[2]": {"tested_on": "RAW-Dual (murine macrophage reporter line)", "test": "IRF reporter (Lucia luciferase) activity fold change vs agonist alone; higher = enhanced IRF activity", "how_it_was_run": "as §1"}, "[3]": {"tested_on": "RAW-Dual (murine macrophage reporter line)", "test": "viability score (confluency relative to resting cells, overnight) (fraction); higher = more viable, active = viable (0.7 or more)", "how_it_was_run": "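Confluency was the readout: RAW-Dual macrophages were imaged with IncuCyte after an overnight exposure to compound at 10 μM final. IncuCyte software produced two masks over all imaged wells. The viability score expresses confluency against resting cells, and both masks had to exceed 70% of resting cells for a compound to meet the cutoff.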"}, "[4]": {"settings": "agonist: CpG ODN 1826 0.5 ug/mL"}}, "note": "± gives the standard deviation."}
{"smiles": "COc1ccc2c(Cl)c(C(=O)N3CCc4ccccc4C3)sc2c1", "values": [{"measurement": "NF-kB reporter", "setting": "[1]; [4]", "value": "0.875 ± 0.13"}, {"measurement": "NF-kB reporter", "setting": "[1]; agonist: LPS 0.1 ug/mL", "value": "0.87 ± 0.052"}, {"measurement": "NF-kB reporter", "setting": "[1]; agonist: MPLA […]", "value": "1.81 ± 0.77"}, {"measurement": "IRF reporter", "setting": "[2]; agonist: 3'3'-cGAMP 10 ug/mL", "value": "0.845 ± 0.05"}, {"measurement": "IRF reporter", "setting": "[2]; agonist: LPS 0.1 ug/mL", "value": "1.38 ± 0.095"}, {"measurement": "IRF reporter", "setting": "[2]; agonist: MPLA […]", "value": "1.48 ± 0.13"}, {"measurement": "viability score", "setting": "[3]", "value": "1.01 (active)"}]}
{"smiles": "Cn1nc(CNC(=O)c2cccc3ccccc23)cc1C1CC1", "values": [{"measurement": "NF-kB reporter", "setting": "[1]; [4]", "value": "1.18 ± 0.067"}, {"measurement": "NF-kB reporter", "setting": "[1]; agonist: LPS 0.1 ug/mL", "value": "0.852 ± 0.065"}, {"measurement": "NF-kB reporter", "setting": "[1]; agonist: MPLA […]", "value": "0.963 ± 0.025"}, {"measurement": "IRF reporter", "setting": "[2]; agonist: 3'3'-cGAMP 10 ug/mL", "value": "0.833 ± 0.031"}, {"measurement": "IRF reporter", "setting": "[2]; agonist: LPS 0.1 ug/mL", "value": "1.06 ± 0.059"}, {"measurement": "IRF reporter", "setting": "[2]; agonist: MPLA […]", "value": "0.962 ± 0.15"}, {"measurement": "viability score", "setting": "[3]", "value": "0.817 (active)"}]}
{"smiles": "Cc1[nH]c2ccc(Br)cc2c(=O)c1CN1CCOCC1", "values": [{"measurement": "NF-kB reporter", "setting": "[1]; [4]", "value": "1.06 ± 0.062"}, {"measurement": "NF-kB reporter", "setting": "[1]; agonist: LPS 0.1 ug/mL", "value": "0.995 ± 0.11"}, {"measurement": "NF-kB reporter", "setting": "[1]; agonist: MPLA […]", "value": "0.972 ± 0.027"}, {"measurement": "IRF reporter", "setting": "[2]; agonist: 3'3'-cGAMP 10 ug/mL", "value": "1.01 ± 0.073"}, {"measurement": "IRF reporter", "setting": "[2]; agonist: LPS 0.1 ug/mL", "value": "0.973 ± 0.1"}, {"measurement": "IRF reporter", "setting": "[2]; agonist: MPLA […]", "value": "0.937 ± 0.16"}, {"measurement": "viability score", "setting": "[3]", "value": "0.995 (active)"}]}
{"smiles": "CC1=NN(c2ccc(S(N)(=O)=O)cc2)C(=O)C1=Cc1ccc(N(C)C)cc1", "values": [{"measurement": "NF-kB reporter", "setting": "[1]; [4]", "value": "1.02 ± 0.15"}, {"measurement": "NF-kB reporter", "setting": "[1]; agonist: LPS 0.1 ug/mL", "value": "0.967 ± 0.063"}, {"measurement": "NF-kB reporter", "setting": "[1]; agonist: MPLA […]", "value": "0.947 ± 0.04"}, {"measurement": "IRF reporter", "setting": "[2]; agonist: 3'3'-cGAMP 10 ug/mL", "value": "0.794 ± 0.2"}, {"measurement": "IRF reporter", "setting": "[2]; agonist: LPS 0.1 ug/mL", "value": "0.899 ± 0.052"}, {"measurement": "IRF reporter", "setting": "[2]; agonist: MPLA […]", "value": "0.892 ± 0.06"}, {"measurement": "viability score", "setting": "[3]", "value": "1 (active)"}]}
{"smiles": "CCN[C@H]1CN(CCCOC)S(=O)(=O)c2sc(S(N)(=O)=O)cc21", "values": [{"measurement": "NF-kB reporter", "setting": "[1]; [4]", "value": "1.01 ± 0.12"}, {"measurement": "NF-kB reporter", "setting": "[1]; agonist: LPS 0.1 ug/mL", "value": "1.04 ± 0.059"}, {"measurement": "NF-kB reporter", "setting": "[1]; agonist: MPLA […]", "value": "0.975 ± 0.05"}, {"measurement": "IRF reporter", "setting": "[2]; agonist: 3'3'-cGAMP 10 ug/mL", "value": "1.03 ± 0.067"}, {"measurement": "IRF reporter", "setting": "[2]; agonist: LPS 0.1 ug/mL", "value": "0.913 ± 0.042"}, {"measurement": "IRF reporter", "setting": "[2]; agonist: MPLA […]", "value": "1 ± 0.12"}, {"measurement": "viability score", "setting": "[3]", "value": "1 (active)"}]}
{"smiles": "CN(C)C1C(O)=C(C(N)=O)C(=O)C2(O)C(O)=C3C(=O)c4c(O)cccc4C(C)(O)C3CC12.Cl", "note": "(configuration not stated)", "values": [{"measurement": "NF-kB reporter", "setting": "[1]; [4]", "value": "1.11 ± 0.097"}, {"measurement": "NF-kB reporter", "setting": "[1]; agonist: LPS 0.1 ug/mL", "value": "1 ± 0.053"}, {"measurement": "NF-kB reporter", "setting": "[1]; agonist: MPLA […]", "value": "1.01 ± 0.021"}, {"measurement": "IRF reporter", "setting": "[2]; agonist: 3'3'-cGAMP 10 ug/mL", "value": "0.844 ± 0.056"}, {"measurement": "IRF reporter", "setting": "[2]; agonist: LPS 0.1 ug/mL", "value": "0.937 ± 0.1"}, {"measurement": "IRF reporter", "setting": "[2]; agonist: MPLA […]", "value": "0.921 ± 0.072"}, {"measurement": "viability score", "setting": "[3]", "value": "1 (active)"}]}
